Source: PubChem BioAssay AID492952 (Southern Research Specialized Biocontainment Screening …, 2010)
The whole screen tested about 2,300 compounds, of which about 1,500 (65%) were called active. The rule behind the calls is not given here. The set was probably picked from earlier hits. Some of the results follow. Measured potencies and affinities stand elsewhere.

assay: replicating M. tuberculosis growth inhibition, dose response, non-replicating M. tuberculosis project, H37Rv (AID 492952); conditions: series mostly up to 50 µM;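 note: Mycobacterium tuberculosis grown in culture; growth inhibition read after a week of incubation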

Row | Structure (SMILES) | outcome
1 | CC(=O)CCC1CC(c2ccc(Cl)cc2)=NO1 (centres undefined) | inactive
2 | COC(=O)c1ccccc1NC(=O)C1CC(c2ccc(F)cc2)=NO1 (centres undefined) | inactive
3 | CC(C)(C)c1ccc(OCCC(=O)OCC(=O)NC2CCCCC2)cc1 | inactive
4 | COc1ccc(OCCC(=O)OCC(=O)Nc2ccc(Br)cc2)cc1 | inactive
5 | O=C(COc1ccc([N+](=O)[O-])cc1)NNC(=O)c1cccs1 | inactive
6 | CC/C(=C\c1oc2cc3ccccc3cc2[n+]1CC)Nc1ccccc1 | inactive
7 | CCc1nnc(NC(=O)CN2CCN(c3ccccc3F)CC2)s1 | inactive
8 | Brc1ccc(OCCCCN2CCCCC2)cc1 | inactive
9 | CCOC(=O)c1c(-c2ccc(C)o2)csc1NC(=O)CN1CCCCC1 | inactive
10 | COc1ccc2cc(C(=O)NCc3ccccc3)c(=O)oc2c1 | inactive
11 | COCCNC(=O)c1cc2cc(Cl)cc(Cl)c2oc1=O | inactive
12 | NC(=O)N/N=C/c1ccccc1OC(=O)c1cc2ccccc2oc1=O | inactive
13 | COc1cccc2cc(C(=O)c3ccc([N+](=O)[O-])cc3)oc12 | inactive
14 | CC(C)[C@H](NC(=O)c1ccc(Br)cc1)C(=O)NC1CCCCC1 | inactive
15 | Oc1ccc(Cl)cc1CNCc1ccc(F)cc1 | inactive
16 | O=C(N/N=C/c1coc2ccccc2c1=O)c1ccc(Cl)cc1 | inactive
17 | O=C(N/N=C/c1cccc(F)c1)c1c(O)c2ccccc2[nH]c1=O | inactive

Row | Structure (SMILES) | outcome
18 | C=CCn1c(=O)c(C(=O)Nc2cccnc2)c(O)c2ccccc21 | inactive
19 | O=C1CC(N2CCSCC2)C(=O)N1CCc1ccccc1 (centres undefined) | inactive
20 | Cc1cc2ccccc2n1CCNC(=O)C(C)(C)C | inactive
21 | CC1CCN(CCOCCSc2ccc(Cl)cc2)CC1 | inactive
22 | O=C(COc1ccc(Cl)cc1)Nc1ccc2[nH]ncc2c1 | inactive
23 | CCCCCCNC(=O)c1ccc(Br)o1 | inactive
24 | C=CCNc1nc(C(=O)OCC(=O)c2cccc(Br)c2)cs1 | inactive
25 | CCOc1ccc(OCc2ccc(C(=O)N/N=C(\C)c3ccccn3)cc2)cc1 | inactive
26 | COc1ccc(C(=O)Nc2ccccc2C(=O)N/N=C/c2ccco2)cc1 | inactive
27 | CC(=O)NCCOC(=O)Nc1sc(=S)n(C)c1C | inactive
28 | C/C(=N\Nc1ccc(Cl)cc1)c1ccccn1 | inactive
29 | Cc1cc(O)c(-c2cc(O)c(C)cc2O)cc1O | inactive
30 | COC(=O)c1ccc(COC(=O)CCS(=O)(=O)c2ccc(C)cc2)cc1 | inactive
31 | O=C(COC(=O)c1ccccn1)Nc1cccc(Cl)c1Cl | inactive
32 | CC(C)(C)C(=O)COc1ccccc1[N+](=O)[O-] | inactive
33 | COCCn1c(C)cc(C(=O)COC(=O)c2ccc(Br)o2)c1C | inactive
34 | C=CC[n+]1ccn(-c2nc3ccccc3nc2[N-]S(=O)(=O)c2cccs2)c1 | inactive
